Experimental data reported in paper PMC4336329 (PLoS ONE, 2015).
Out of some 310,000 compounds screened, about 14,000 (4.5%) showed an effect of 50% or more. The effect is printed as a negative number. Many of the other results were omitted from the sample, so strong results are more common in it than they were.

molecular target: human ether-à-go-go-related gene (hERG) potassium channel (human, UniProt Q12809); assay: primary screen, population patch clamp on CHO cells stably expressing hERG; higher = less effect of the substance
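Further: peak tail current of the secondary pulse compared with the same well before compound.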

Sequence of human ether-à-go-go-related gene (hERG) potassium channel (Q12809 whole entry, looked up): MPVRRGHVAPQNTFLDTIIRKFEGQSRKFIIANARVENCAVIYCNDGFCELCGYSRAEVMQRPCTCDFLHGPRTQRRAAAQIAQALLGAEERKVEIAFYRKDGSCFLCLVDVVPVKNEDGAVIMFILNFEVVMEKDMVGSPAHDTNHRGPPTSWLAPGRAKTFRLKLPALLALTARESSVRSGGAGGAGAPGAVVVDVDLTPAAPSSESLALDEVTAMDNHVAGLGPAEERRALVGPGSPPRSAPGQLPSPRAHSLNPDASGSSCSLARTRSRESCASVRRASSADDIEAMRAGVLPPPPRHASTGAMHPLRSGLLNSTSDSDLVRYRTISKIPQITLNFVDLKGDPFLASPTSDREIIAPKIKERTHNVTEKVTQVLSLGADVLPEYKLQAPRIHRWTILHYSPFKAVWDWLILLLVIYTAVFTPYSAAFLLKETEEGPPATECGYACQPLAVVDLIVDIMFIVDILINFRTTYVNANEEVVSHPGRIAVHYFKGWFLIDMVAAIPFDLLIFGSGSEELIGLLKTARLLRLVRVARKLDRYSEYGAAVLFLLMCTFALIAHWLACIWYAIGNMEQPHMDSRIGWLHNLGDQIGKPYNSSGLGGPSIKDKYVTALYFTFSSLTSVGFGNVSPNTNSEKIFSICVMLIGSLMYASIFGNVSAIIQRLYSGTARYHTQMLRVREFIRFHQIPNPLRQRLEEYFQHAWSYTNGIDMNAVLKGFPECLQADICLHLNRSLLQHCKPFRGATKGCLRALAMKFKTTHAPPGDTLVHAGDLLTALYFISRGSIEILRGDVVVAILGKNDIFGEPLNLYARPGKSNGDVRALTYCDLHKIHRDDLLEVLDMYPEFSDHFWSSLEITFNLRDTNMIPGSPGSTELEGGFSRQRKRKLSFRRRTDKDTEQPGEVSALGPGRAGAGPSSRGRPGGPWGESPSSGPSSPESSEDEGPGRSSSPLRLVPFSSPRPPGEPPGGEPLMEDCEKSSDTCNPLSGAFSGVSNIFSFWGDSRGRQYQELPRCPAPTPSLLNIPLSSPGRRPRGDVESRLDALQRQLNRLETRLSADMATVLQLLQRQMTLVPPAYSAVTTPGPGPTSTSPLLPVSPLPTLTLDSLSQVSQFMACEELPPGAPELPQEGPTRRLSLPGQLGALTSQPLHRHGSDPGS

| Compound | hERG current change (%, negative = inhibition) at 10uM [%] |
| --- | --- |
| COc1ccc(-c2cc(C)no2)cc1S(=O)(=O)NCC1CCN(Cc2cc(C)ccc2C)CC1 | -72 |
| COC(=O)CN(C)C(=O)c1ccc(OC)c(OC2CCN(C(C)C)CC2)c1 | 13.1 |
| CCOC(=O)C1CCCN(Cc2nc(N)nc(Nc3ccc(OC)cc3)n2)C1 (stereo not shown) | -75.6 |
| CCNc1nc(C(=O)O)nc(N2CCOCC2)n1 | 10.7 |
| CC(=C/c1ccccc1)/C=N/NC(=O)c1ccccn1 | -30.3 |
| CCN(CC)CCNc1nc(-n2nc(C)cc2C)nc2sc3c(c12)CC(C)(C)OC3 | -55.4 |
| CC(C)(C)C(=O)Nc1ccc(-c2cc3cc(Cl)ccc3o2)cc1 | 8.12 |
| O=C(c1ccccc1)c1ccc(OCC(O)CN2CCCCC2)cc1 (stereo not shown) | -39.9 |
| O=C(Nc1cccc(Cl)c1N1CCCC1)c1ccc([N+](=O)[O-])o1 | 9.6 |
| CC(=O)c1ccc2c(c1)OCCOCCOc1ccc(C(C)=O)cc1OCCOCCO2 | -76.6 |
| COc1ccc(S(=O)(=O)NCc2cc(=O)n(C)c(=O)n2C)cc1C | 22.6 |
| Cc1cc(C)cc(N(CC(=O)N/N=C/c2ccncc2)S(=O)(=O)c2ccccc2)c1 | -76.9 |
| CC(NS(=O)(=O)c1ccc(Br)cc1)C(=O)NC1CCCCCC1 (stereo not shown) | 5.35 |
| CCOc1cccc(OCCOCCNC(C)(C)C)c1.O=C(O)C(=O)O | 3.71 |
| Fc1ccc(Nc2c3c(nc4ccccc24)CCC3)cc1 | -64.3 |
| CCOP(=O)(OCC)C(Nc1cccc([N+](=O)[O-])c1)c1ccccc1 (stereo not shown) | -18.4 |
| COc1ccc(CCNC(=O)C2CCN(S(=O)(=O)c3ccc4nc5c(c(C(=O)O)c4c3)CCCC5)CC2)cc1OC | 1.65 |
| Cc1ccc(-c2[nH]ncc2CNCCc2cnn(-c3ccccc3)c2)cc1C | -66.4 |
| COc1ccc(-c2cn(Cc3ccc(C(N)=O)cc3)c(-c3ccc(Cl)nc3)n2)cc1 | -71.4 |
| CC1(C)CC(=O)C2=C(C1)N(c1ccccc1C#N)C(N)=C(C#N)C2c1cccs1 (stereo not shown) | -13 |
| Nc1nc(N2CCCCC2)nc(N2CCCCC2)n1 | -78.2 |
| CCCc1nc(SCC(=O)c2ccccc2)c2c(=O)n(C)c(=O)n(C)c2n1 | -23.5 |

| Compound | hERG current change (%, negative = inhibition) at 10uM [%] |
| --- | --- |
| CCN1C(=O)c2ccccc2Sc2ccc(C(=O)NCCC(C)C)cc21 | -7.94 |
| CCOc1ccccc1N1CCN(C(=O)c2cc3c(C)cc(C)cc3[nH]2)CC1 | -4.74 |
| COc1ccc2[nH]c3c(NCCCOC(C)C)ncnc3c2c1 | 9.68 |
| O=C(CN1C(=O)C2C3C=CC(C3)C2C1=O)N1CC=C(c2ccccc2)CC1 (stereo not shown) | -10.1 |
| NC(=O)C1CCN(C(=S)NC2CC3C=CC2C3)CC1 (stereo not shown) | 16.2 |
| CC(C)(C)NC(=O)C(Cc1ccccc1)N1C(=O)c2ccccc2C1=O (stereo not shown) | 6.68 |
| CCc1ccc2nc(N=C(N)N)nc(C)c2c1 | -14.3 |
| O=C(Nc1ccc(F)cc1)C1CCN(C(=O)c2ccc([N+](=O)[O-])cc2)CC1 | -4.16 |
| O=C(c1ccc(-n2cncn2)c([N+](=O)[O-])c1)N1CCN(S(=O)(=O)c2ccc(Br)cc2)CC1 | -67.5 |
| CCN(c1ccc(OC)cc1)S(=O)(=O)N1CCCC(C(=O)NCc2cccc(C)c2)C1 (stereo not shown) | -26.5 |
| COc1ccc(N2CCN(c3nc(NCCc4ccc(OC)c(OC)c4)nc(OC)n3)CC2)cc1 | -78.3 |
| CN(C)CCn1c(C(=O)O)cc2ccccc21.Cl | 14.6 |
| O=C(NCCO)c1nc(NCCO)c2ccccc2n1 | 10.3 |
| N#CC(Cc1ccccc1OC(F)F)c1nc2ccccc2[nH]1 (stereo not shown) | -16.2 |
| Cc1ccc(OCC(=O)NN2C(=O)c3ccccc3C2=O)c(C)c1 | 6.34 |
| Nc1nc(N2CCCCC2)nc(N(c2ccccc2)c2ccccc2)n1 | 17.1 |
| CC1CCN(CCNC(=O)C2CCCN(c3ncnc4c3nc3n4CCCCC3)C2)CC1 (stereo not shown) | 12.5 |
| CCN(CC)CCNc1nc2c(c(=O)[nH]c(=O)n2C)n1CC(O)COc1ccc(Cl)cc1Cl (stereo not shown) | -70.2 |
| CCOc1ccccc1-n1c(SCC(=O)NC2CCCC2)nnc1-c1ccoc1C | -24 |
| COc1ccc(CN(C(=O)CN2C(=O)c3ccccc3S2(=O)=O)C(C(=O)NCC2CCCO2)c2ccncc2)cc1 (stereo not shown) | -10.3 |
| COC(=O)c1ccc(NC(=O)COc2ccc(S(=O)(=O)N3CCCCC3)cc2)cc1 | -9.57 |
| CCc1cc2c(=O)n(CC(=O)NC3CCCCC3)cnc2s1 | 4.86 |

| Compound | hERG current change (%, negative = inhibition) at 10uM [%] |
| --- | --- |
| Cc1ccc(-c2nnc(N3CC(C)OC(C)C3)c3ccccc23)cc1 (stereo not shown) | -20.6 |
| O=C(OCc1c(F)cccc1Cl)c1cc([N+](=O)[O-])ccc1N1CCOCC1 | 3.43 |
| NS(=O)(=O)c1ccc(NN=C2CCN(Cc3ccccc3)CC2)c([N+](=O)[O-])c1 | -17.6 |
| COc1ccc(Nc2nc(-c3cccc([N+](=O)[O-])c3)nc3ccccc23)cc1 | -5.91 |
| COc1ccc(N(C(=O)c2ccco2)C(C(=O)NC2CCCC2)c2cccs2)cc1OC (stereo not shown) | 1.89 |
| Cc1nnc(SCC(=O)NC2CC2)n1CCc1ccccc1 | 13 |
| COC(=O)c1nn(-c2ccc(OC)cc2)c(=O)cc1NN | 26.7 |
| CCOP(=O)(OCC)C(NC(=O)Nc1ccc(Cl)cc1)C(=O)N(CC)CC (stereo not shown) | -13.4 |
| Cc1ccc(N(CC2CO2)S(=O)(=O)c2ccc(C)cc2)cc1 (stereo not shown) | -5.18 |
| COc1ccc(CCNC(=O)COC(=O)c2cc(=O)c3ccccc3o2)cc1 | -1.09 |
| CN(C)C(=O)c1nc2ccc(Cl)cn2c1CN1CCCC(OCc2cccnc2)C1 (stereo not shown) | -57.9 |
| Cc1ccc(CCNC(=O)CN2CCN(Cc3ccccc3F)C2=O)cc1 | -8.3 |
| CCOc1ccc(Nc2nc(N)nc(CCl)n2)cc1 | -8.2 |
| CN1CCN(C(=O)/C(=C/c2ccccc2Cl)NC(=O)c2ccccc2)CC1 | -10.8 |
| CCOC(=O)N1CCC(N2C(=O)c3ccccc3C2Nc2ccc3c(c2)OCCO3)CC1 (stereo not shown) | -7.43 |
| COCc1ccc(CN2CCC(n3nccc3NC(=O)CCCc3ccccc3)CC2)o1 | 21.5 |
| COc1ccc(C(=O)COC(=O)c2cc(C)no2)c(OC)c1 | 12 |
| O=C(CCCn1c(=O)c2cccn2c2cccnc21)NCc1cccc(Br)c1 | -13.8 |
| COc1ccc(CSc2nc(N3CCOCC3)c3c(c2C#N)CC(C)(C)OC3)cc1 | -14.5 |
| Cc1cc(C(=O)OCn2nnc3ccccc3c2=O)c(C)o1 | -6.92 |
| Cc1nn(-c2ccc(C(=O)OC(C)C)cc2)c(C)c1[N+](=O)[O-] | 4.98 |
| CCOc1cc(-c2sc(Nc3ccc(CC)cc3)n[n+]2-c2ccccc2)ccc1OC.[Cl-] | -78.7 |

| Compound | hERG current change (%, negative = inhibition) at 10uM [%] |
| --- | --- |
| O=C(CN1CCN(Cc2ccccc2)CC1)Nc1ccc(Cl)cn1 | -74.5 |
| Cc1cccc(C)c1NC(=O)N1CCCC1C(=O)Nc1ccc(-n2cnnn2)cc1 (stereo not shown) | -35.8 |
| Cc1ccc(C(=O)CSc2ccccn2)cc1 | -7.25 |
| COc1ccccc1C(=O)NCCC(=O)NCC(c1ccco1)N1CCCC1 (stereo not shown) | 13.7 |
| O=c1[nH]nc(Cc2ccc3ccccc3n2)c2ccccc12 | 1.36 |
| Cc1nc2ccccn2c1C(=O)N/N=C/c1ccc([N+](=O)[O-])cc1 | 2.88 |
| Cc1cccc(NC(=S)NC2CCCC2)c1 | 0.919 |
| CC1CN(S(=O)(=O)c2cccc(C(=O)N(CCc3ccccc3)Cc3ccccc3)c2)CC(C)O1 (stereo not shown) | -7 |
| CC(=O)NC1CCN(CC(=O)Nc2cccc([N+](=O)[O-])c2)CC1 | 18.7 |
| O=c1[nH]cc(NCCNc2ncc(C(F)(F)F)cc2Cl)c(=O)[nH]1 | 3.6 |
| CCO[C@@H]1OC(C(=O)NCc2ccccc2)=C[C@H](c2cn(C(C)=O)c3ccccc23)[C@H]1CCCO | -82.9 |
| CCCCOc1ccc(C(=O)N/C(=C/C=C/c2ccccc2)C(=O)N2CCOCC2)cc1 | -5.66 |
| CCOc1ccc(S(=O)(=O)N2CCN(CC)CC2)cc1NC(=O)c1ccccc1F | -16.6 |
| Cc1ccc(C)c(S(=O)(=O)N2CCCC2CNC(=O)C(=O)NC2CC2)c1 (stereo not shown) | -0.659 |
| Cc1ccc(OCC(=O)N2CCC(C)CC2)c([N+](=O)[O-])n1 | -7.74 |
| COc1cc(OC)c(OC)cc1/C=C(\C#N)C(=O)NCc1cccs1 | 20.6 |
| O=C(CSc1nnc(NC(=O)c2ccccc2F)s1)Nc1ccccc1F | 30.9 |
| c1ccc(Nc2nc(N3CCCCC3)nc(N3CCCCC3)n2)cc1 | -4.68 |
| N#C/C(=C/c1ccccc1[N+](=O)[O-])c1nc(C2CC2)cs1 | -12.3 |
| Cn1c(N)c(C(=O)COC(=O)COc2ccc(C#N)cc2)c(=O)n(C)c1=O | -24 |
| CC(=O)c1ccc(OCC(=O)Nc2c(C)nn(-c3ccccc3)c2C)cc1 | -2.73 |
| O=C(COC(=O)c1ccc(Sc2ccccc2)c([N+](=O)[O-])c1)NC1CCS(=O)(=O)C1 (stereo not shown) | -83.3 |
